Compound activity: PubChem BioAssay, several laboratories
Shown are actives, neighbours in structure and some others; about 2.9% of the full set was active somewhere.
Mtb hypoxia inh: PubChem AID 1159583; M. tuberculosis hypoxia-regulated fluorescent reporter, fluorescence; fluorescence inhibition, % (concentration not given with the values); hit rate 0.1% among 300,000; in the data active = fluorescence inhibition mostly above about 23%, no sharp cut-off; inactive = mostly below about 17%
GDH-TPI counter-1: GDH-TPI coupling enzyme inhibitors, primary screen, artefact control for M. tuberculosis FBA inhibitor project, biochemical, absorbance, full deck | GDH-TPI coupled enzyme counterscreen, NADH absorbance | inhibition, % at 4.8 µM | hit rate 1.2% among 360,000 | AID 588335, 2011; in the data active = inhibition above about 30%;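 note: 0% = DMSO wells and 100% = wells lacking the enzyme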
BioA inh: M. tuberculosis BioA enzyme inhibitors, primary screen, biochemical, plate reader, single point, HTS; purified M. tuberculosis BioA enzyme; inhibition, % at 9.99 µM; 7,8-diaminopelargonic acid synthase BioA (Mycobacterium tuberculosis); hit rate 0.096% among 360,000; AID 602481, 2012; in the data active = inhibition above about 40%
Mtb FBA inh: Mtb FBA enzyme inhibitors, primary screen, biochemical, fluorescence, strain H37Rv; purified M. tuberculosis FBA, fluorescence read-out; inhibition, % at 1 µM; AID 588726, 2011; Fructose-bisphosphate aldolase (Mycobacterium tuberculosis (strain ATCC 25618 / H37Rv)), …; hit rate 2.3% among 360,000;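 note: 0% = vehicle and 100% = reference inhibitor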
Target sequence (P9WQA3 whole entry, looked up): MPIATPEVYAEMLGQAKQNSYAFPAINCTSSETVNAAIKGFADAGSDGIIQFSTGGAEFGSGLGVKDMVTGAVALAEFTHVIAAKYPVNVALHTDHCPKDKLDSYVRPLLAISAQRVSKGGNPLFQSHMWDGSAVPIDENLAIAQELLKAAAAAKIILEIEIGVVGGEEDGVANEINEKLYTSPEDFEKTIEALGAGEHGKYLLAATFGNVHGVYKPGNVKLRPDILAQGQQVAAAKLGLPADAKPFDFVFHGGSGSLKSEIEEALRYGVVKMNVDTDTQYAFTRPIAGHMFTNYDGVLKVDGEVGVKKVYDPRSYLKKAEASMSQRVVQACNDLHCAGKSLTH
FadD28 binding: inhibitors of FadD28 bisubstrate probe binding, primary screen, biochemical, fluorescence polarization, single point | inhibition, % at 12.5 µM | Mycobacterium tuberculosis FadD28 fatty-acid-AMP ligase | hit rate 0.22% among 360,000; in the data active = inhibition above about 8.5%, passing the limit was not always enough
Mtb FBA inh conf: M. tuberculosis aldolase blockers, biochemical, fluorescence, strain H37Rv, confirmation; inhibition, % at 1 µM; hit rate 78% among 5,600; shares compounds with Mtb FBA inh; purified M. tuberculosis FBA, fluorescence read-out;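 note: 0% = vehicle wells and 100% = reference inhibitor wells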
GDH-TPI counter-2: GDH-TPI coupling enzyme inhibitors, artefact control for M. tuberculosis FBA inhibitor project, biochemical, fluorescence, high throughput; AID 652141, 2013; GDH-TPI coupled enzyme counterscreen; hit rate 81% among 5,600; inhibition, % at 1 µM; shares compounds with Mtb FBA inh; in the data active = inhibition above about 10%
An asterisk follows results filed as active; ? = inconclusive; . = no result given; + = active, no number. Cut-off read from the data, not from the text of the source, unless noted: active = inhibition above about 27%; inactive = the rest.

SMILES | Mtb hypoxia inh | GDH-TPI counter-1 | BioA inh | Mtb FBA inh | FadD28 binding | Mtb FBA inh conf | GDH-TPI counter-2
CCN(CC)CCN(Cc1cc2cc3c(cc2[nH]c1=O)OCO3)C(=S)NCc1ccco1 | 4.2 | 8.6 | . | 35.4* | -4.8 | 5.8 | -0.7
CN(C)C(CNC(=O)c1cc(-c2ccco2)nc2ccccc12)c1ccccc1 (stereo not given) | 6.6 | 9.9 | -1.5 | 37.7* | -2.0 | 8.5 | -4.2
CCOC(=O)N1CCN(c2ncnc3c2[nH]c2ccc(F)cc23)CC1 | 1.0 | 5.8 | 0.4 | 10.2 | -0.4 | . | .
CC(C)NC(=O)Nc1ccc2c(c1)C(=O)N([C@@H](C)CO)C[C@@H](C)[C@@H](CN(C)C(=O)CCCN(C)C)OCCCC[C@@H](C)O2 | . | . | -2.4 | . | . | . | .
CCOc1ccc2oc(C(=O)OCC(=O)N3CCCC(C)C3)c(C)c2c1 (stereo not given) | 7.0 | 3.8 | -1.4 | 48.5* | -1.9 | 94.8* | 78.2*
CN(C)c1ccc(C=NNc2ccccn2)c(Cl)c1 | . | 12.4 | . | 10.7 | -0.9 | . | .
CCCN1[C@@H]2c3cccc(=O)n3C[C@@H]2[C@@H](CO)[C@@H]1C(=O)N1CCCCC1 | . | . | -2.1 | . | . | . | .
CNC(=O)/C(C#N)=C/c1c(N2CCN(c3ccccc3)CC2)nc2c(C)cccn2c1=O | 8.1 | 14.2 | 0.2 | 36.6* | 1.2 | -5.7 | -3.5
CC(C)CC#Cc1ccc2c(c1)O[C@H](CN(C)C(=O)Nc1ccccc1)[C@H](C)CN([C@H](C)CO)S2(=O)=O | . | . | -1.8 | . | . | . | .
CC(C)=C1C(=O)NN(c2ccc(F)c(Cl)c2)C1=O | 2.0 | 10.4 | 0.4 | -0.6 | ? | . | .
COC(=O)NN=Cc1c(C)nn(-c2cccc(Cl)c2)c1Cl | 3.8 | . | . | . | . | . | .
CCOC(=O)c1c(C)n(-c2ccc(F)cc2)c2ccc(O)cc12 | 8.1 | -2.8 | -1.3 | 35.0* | -1.8 | 43.7* | 24.4*
OC(c1cccc(Cl)c1)c1ncc(-c2cccc3ccccc23)[nH]1 (stereo not given) | . | 7.1 | -0.2 | 36.6* | -4.6 | 145.9* | 103.3*
COc1ccc2nc(-c3ccccc3)cc(C(=O)OCC(=O)N3CCCCC3)c2c1 | 3.8 | 0.5 | -0.5 | 87.0* | -0.3 | + | +
CCOC(=O)c1ccc(S(=O)(=O)Nc2ccc(N3CCOCC3)cc2)cc1 | -3.8 | 4.2 | 0.9 | 2.2 | -1.2 | . | .
Cc1cccc(NC(=O)c2cc3c(=O)n4ccccc4nc3n(CC(C)C)c2=N)c1 | 2.0 | -5.3 | -0.9 | -0.1 | 0.2 | . | .
Cc1c(C)c2ccc(OCC(=O)N(C)C3CCS(=O)(=O)C3)c(C)c2oc1=O (stereo not given) | -1.9 | 8.3 | 10.8 | 89.0* | 0.6 | 71.1* | 64.5*
CCOc1ccc(-c2cc(C(=O)N3CCCC3)c3ccccc3n2)cc1 | 2.0 | 9.0 | -1.8 | 91.3* | -2.6 | 152.5* | 131.1*
COc1ccc(-c2cc3nc(-c4ccccc4)cc(N4CCC(O)CC4)n3n2)cc1 | -5.0 | 11.8 | . | 79.7* | -2.8 | 39.0* | 27.0*
N=c1c(S(=O)(=O)c2ccccc2)cc2c(=O)n3ccccc3nc2n1C1CCCC1 | 0.4 | 8.9 | . | 7.5 | -1.9 | . | .
C/C=C(\C)C(=O)OC(C)(C)[C@H]1Cc2cc3ccc(=O)oc3cc2O1 | -6.9 | 5.9 | 23.6 | 93.5* | -1.4 | + | +
O=C(CCN1C(=O)NC2(CCCC2)C1=O)Nc1ccc(-c2nc3ccccc3s2)cc1 | -0.8 | 26.5 | -5.1 | 40.0* | -4.5 | 173.9* | 119.2*
CCCCc1c(C)c2ccc(OCC(C)=O)cc2oc1=O | . | 3.4 | 2.3 | 72.4* | -1.2 | 2.7 | 6.3
O=C(O)C(Oc1ccc2c3c(c(=O)oc2c1)CCC3)c1ccccc1 (stereo not given) | 11.5 | 22.0 | 4.0 | 69.2* | -5.3 | 3.5 | -4.6
CCCCn1c(=O)nc2n(-c3ccccc3C)c3ccccc3cc-2c1=O | 13.0 | 7.4 | 0.0 | 60.6* | -2.0 | + | +
CC(=O)N[C@@H]1CC[C@@H](CC(=O)NCC2CCCCC2)O[C@H]1CO | . | . | 0.3 | . | . | . | .
O=C(COc1ccc2c3c(c(=O)oc2c1)CCC3)NCC(O)c1ccccc1 (stereo not given) | 7.2 | 2.2 | -2.6 | 3.5 | -3.4 | . | .
